# Laboratory results from PubChem BioAssay.
# Values joined by “and” are separate entries in the source; they are usually repeats but may differ in a detail not shown here. Identical values can stand only once. Active and inactive are the calls of the source.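 The calls were made as follows, unless noted: active = compounds whose cell count with miR-34 switched on is under 0.7 times the count with it off; inactive = the rest.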
# Tests used:
# [1] = stimulators of nuclear beta-catenin in C2C12, primary screen, imaging, WNT3A-conditioned medium, mouse C2C12, NPC library (AID 1117326; in the data active = nuclear beta-catenin stimulation mostly above about 4.2%, no sharp cut-off; inactive = mostly below about 10%; also: reference of the scale not given here); details: stronger effect = higher value
# [2] = stimulators of insulin release from INS-1E, primary screen, cell-based, 5 mM glucose, NPC library (AID 1117329;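 active = compound raises insulin release from rat beta cells at 5 mM glucose, no numeric limit stated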; also: reference of the scale not given here); details: rat INS-1E insulin secretion, at 10 µM, stronger effect = higher value
# [3] = growth inhibition of GSK3B-pretreated HCT116 cells – cell-based, CellTiter-Glo, 0.2 to 20 µM (AID 1117336;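 active = compounds lowering colon cancer cell viability after pretreatment blocking the GSK3B kinase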); details: HCT116 viability after GSK3B inhibitor, at 20 µM, stronger effect = higher value
# [4] = inhibition of endothelial tube formation, primary screen, imaging, VEGF stimulated, CD31 staining, tube area, NPC library (AID 1117340;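 active = compound that reduces growth-factor-driven endothelial tube area in a mixed cell culture, no cutoff stated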); details: VEGF-stimulated ADSC/ECFC co-culture, at 10 µM, stronger effect = higher value
# [5] = glucagon-like peptide 1 release enhancers, primary assay, NCI-H716 cell line, NPC library (AID 1117341;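 active = compound raises GLP1 secretion from the human gut endocrine cells, with no numeric limit stated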; also: reference of the scale not given here); details: NCI-H716 cells, at 10 µM, stronger effect = higher value
# [6] = HCT116 colon cancer cell growth inhibition, primary screen, CellTiter-Glo luminescence, NPC library (AID 1117342;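 active = compounds that lower survival of HCT116 colon cancer cells in the luminescence readout, no numeric limit stated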); details: at 20 µM (top of the series)
# [7] = CellTiter-Glo luminescent readout of SW480 viability loss, NPC library primary (AID 1117343;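 active = compounds that lower viability of the colon cancer cells in the luminescence readout, with no numeric limit stated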); details: CellTiter-Glo luminescence; at 20 µM (top of the series) unless noted
# [8] = decreased DLD-1 cellular survival, CellTiter-Glo luminescent readout, NPC compound collection, primary HTS (AID 1117346;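 active = compounds that lower survival of DLD-1 colon cancer cells in the luminescence readout, no cutoff given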); details: DLD-1 viability, CellTiter-Glo luminescence; at 20 µM (top of the series)
# [9] = sensitizers of A549 cells to miR-34 induction, primary screen, imaging, A549 dox-inducible miR-34, nuclei and caspase counts (AID 1347080); details: A549 miR-34 inducible, Hoechst nuclei count, 48 h
# [10] = phospholipid biosynthesis inhibitors in animal cells, primary screen, cell-based, LOPAC library, screen 4 (AID 1347384; call rule not given here); details: phospholipid biosynthesis inhibition screen, at 10 µM
# [11] = viability rescue of complex I mutant cybrids, primary screen, cell-based, galactose medium, ATP luminescence (AID 1645843;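 active = z-score of at least 1.8 in each of two replicates, scored against plate mean and spread of sample wells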;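 also: positive z means more ATP and so rescue of galactose-driven cybrid death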); details: complex I mutant cybrid cells, 72 h, stronger effect = higher value
# [12] = survival rescue of mitochondrial mutant cells in low glucose, primary screen, MELAS cybrids, Rieske KO mouse fibroblasts, CellTiter-Glo (AID 1508586;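 active = mean z-score across replicates of 1.96 or higher in either the MELAS or the Rieske mutant cell line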;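 also: z relative to plate mean and SD of compound and empty wells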)
# [13] = liver-stage malaria parasite growth inhibition, primary screen, cell-based, HepG2, luciferase luminescence, HepG2 viability (AID 624349; in the data active = parasite load remaining mostly below about 12%, no sharp cut-off; inactive = mostly above about 10%;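 also: 100% = mean of DMSO negative control wells on the same plate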); details: P. berghei liver stage in HepG2, luciferase luminescence, concentration not given here; parasite load remaining: stronger effect = lower value; viability: measured here: HepG2 viability without parasites
# [14] = stronger effect = lower value, cell number ratio, induced over uninduced
# [15] = measured here: relative caspase fold change +Dox/-Dox
# [16] = measured here: total cells with miR-34 induction, stronger effect = lower value
# [17] = measured here: total cells without miR-34 induction
# [18] = MELAS cybrid survival, CellTiter-Glo 48 h, stronger effect = higher value
# [19] = Rieske KO mouse fibroblast survival, CellTiter-Glo 72 h
Compound,nuclear beta-catenin stimulation ([1]; at 10 µM),"nuclear beta-catenin stimulation ([1]; stimulation, at 2 µM)",insulin secretion stimulation [2],viability decrease [3],tube area decrease [4],GLP1 secretion stimulation [5],inhibition of viability [6],viability decrease (inhibition) [7],viability decrease (inhibition) [8],"fold change [9, 14]","fold change [9, 15]","cell count [9, 16]","cell count [9, 17]",outcome [10],z-score [11],"z-score [12, 18]","z-score [12, 19]",parasite load remaining [13],viability [13]
Nc1cc(=O)[nH]c(N)n1,1.3% (inactive),1.3%,-1.5% (inactive),7.7% (inactive),-14.1% (inactive),-2.3% (inactive),-16.3% (inactive),71.1% (active),13.6% (inactive),0.958 (inactive),1.28,9880,10300,inactive,0.355 (inactive),,,,
NC(CO)(CO)CO,1.8% (inactive),3.7%,-0.6% (inactive),-2.3% (inactive),-6% (inactive),3.3% (inactive),-37% (inactive),-8% (inactive),2.75% (inactive),0.909 (inactive),0.61,8750,9620,,,-0.338 (inactive),-0.156,,
CSc1ccc(C(=O)c2[nH]c(=O)[nH]c2C)cc1,0.3% (inactive),0.1%,1.4% (inactive),-6.3% (inactive),-15.1% (inactive),0.1% (inactive),-7% (inactive),29% (inactive),9.15% (inactive),0.968 (inactive),1.32,8650,8940,inactive,0.31 (inactive),,,,
O=C(O)Cc1sc(-c2ccccc2)nc1-c1ccc(Cl)cc1,-0.8% (inactive),-0.1%,3.3% (inactive),18.7% (inactive),11.7% (inactive),-0.5% (inactive),43.2% (inactive),32.4% (inactive),16.6% (inactive),0.887 (inactive),0.944,10000,11300,,1.28 (inactive),-0.576 (inactive) and -0.0336 (inactive),-0.115 and 0.182,43.2% (inactive),106%
C#CC1(O)CC[C@H]2[C@@H]3CCC4=CCCC[C@@H]4[C@H]3CC[C@@]21C (some centres not stated),0.9% (inactive),0.1%,16.9% (inactive),110% (active),14.7% (inactive),20.3% (active),113% (active),132% (active),102% (active),0.949 (inactive),1.31,8290,8740,,,0.595 (inactive),0.485,25.2% (inactive) and 119% (inactive),48.4% and 91.7%
Cc1ccc(Nc2c(F)cccc2Cl)c(CC(=O)O)c1,1% (inactive),3.4%,-0.3% (inactive),0.4% (inactive),-20.6% (active),3.1% (inactive),-25.8% (inactive),-2.2% (inactive),-9.1% (inactive),0.931 (inactive),0.932 and 0.672,8200 and 8630,8810 and 9270,,,-0.194 (inactive),0.00857,,
C#C[C@]1(OC(C)=O)CC[C@H]2[C@@H]3CCC4=C[C@@H](OC(C)=O)CC[C@@H]4[C@H]3CC[C@@]21C,4.6% (inactive),2.1%,0.1% (inactive),-55.2% (inactive),-2.9% (inactive),-2.3% (inactive),45% (inactive),80.6% (active),64.6% (active),0.877 (inactive),1.09,9000,10300,,,-0.135 (inactive),0.556,82.1% (inactive),93.8%
